Laboratory results from publication PMC5540273 (PLoS ONE, 2017).
Read-outs that look alike come from different tables or passages of the source.

How the values were obtained:
[1] = test system: LRRK2; conditions: concentration: 1 μM, replicates: in singlicate; n = 1
[2] = test system: LTK; conditions: n = 1
[3] = test system: LYN; conditions: concentration: 1 μM, replicates: in singlicate; n = 1
[4] = test system: T1, LZK; conditions: concentration: 1 μM, replicates: in singlicate; n = 1
T1 construct: gene MAP3K13

[5] = test system: MAK; conditions: concentration: 1 μM, replicates: in singlicate; n = 1
[6] = test system: MAP3K15; conditions: concentration: 1 μM, replicates: in singlicate; n = 1
[7] = test system: MAP3K1; conditions: concentration: 1 μM, replicates: in singlicate; n = 1
[8] = test system: MAP3K2; conditions: concentration: 1 μM, replicates: in singlicate; n = 1
[9] = test system: MAP3K3; conditions: concentration: 1 μM, replicates: in singlicate; n = 1
[10] = test system: MAP3K4; conditions: concentration: 1 μM, replicates: in singlicate; n = 1
[11] = concentration: 1 μM, replicates: in singlicate
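Note: KINOMEscan kinase panel screen.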

Compound | %Inh [1] [%] | %Inh ([2]; 1 µM) [%] | %Inh [3] [%] | %Inh [4] [%] | %Inh [5] [%] | %Inh [6] [%] | %Inh [7] [%] | %Inh [8] [%] | %Inh [9] [%] | %Inh [10] [%] | %Inh [2, 11] [%]
CS(=O)(=O)Cc1ccc(Nc2nccc(-c3c(-c4cccc(NC(=O)C5CCCCC5)c4)nn4ncccc34)n2)cc1 [GSK350559] | 20 | 0 | 16 | 0 | 0 | 38 | 30 | 15 | 19 | 11 | –
COC(=O)C(Cc1ccccc1)NC(=O)NC1CCN(c2ccnc(Nc3ccc(F)cc3)n2)C1 (stereo not drawn) [GSK1379714] | 0 | – | 22 | 23 | 35 | 0 | 0 | 0 | 0 | 0 | 0
CNCc1ccc2nc(NC(=O)c3ccc(C(C)(C)C)cc3)cn2c1 | 10 | – | 0 | 0 | 15 | 98.9 | 19 | 21 | 0 | 4 | 12
Cc1c(Cn2c(C)c(C)n3c(=O)cc(N4CCOCC4)nc23)cccc1C(F)(F)F [GSK2328680] | 0 | – | 0 | 0 | 16 | 0 | 16 | 0 | 0 | 9 | 0
CC(=O)c1cccc(NC(=O)NC2CCN(c3ccnc(Nc4ccc(F)cc4)n3)C2)c1 (stereo not drawn) [GSK1379710] | 14 | – | 0 | 28 | 47 | 7 | 3 | 0 | 0 | 30 | 0
Cl.Cl.Cl.N#Cc1ccc(CCNc2nccc(-c3cccc(CN4CCNCC4)c3)n2)cc1 [GSK2137462] | 0 | – | 1 | 0 | 8 | 0 | 15 | 5 | 0 | 0 | 0
NS(=O)(=O)c1cccc(N/C=C2\C(=O)Nc3ccc(S(=O)(=O)Cc4c(Cl)cccc4Cl)cc32)c1 [GSK398099] | 0 | – | 0 | 0 | 28 | 0 | 15 | 0 | 0 | 0 | 0
Cc1ccc(NC(=O)Nc2ccccc2F)cc1-c1ccc(C(=O)Nc2ccncc2)cc1 [GSK1398477] | 15 | – | 47 | 0 | 30 | 0 | 12 | 5 | 0 | 24 | 16
CNc1nc(-c2ccc3c(N)n[nH]c3c2)cc(N2C[C@@H](C(=O)NC3CCCCC3)OC[C@H]2C)n1 [GSK2375584] | 0 | – | 0 | 35 | 0 | 0 | 0 | 0 | 0 | 0 | 0
CC(=O)c1c(C)c2cnc(Nc3ccn(C)n3)nc2n(C2CCCC2)c1=O | 0 | – | 10 | 0 | 0 | 0 | 0 | 0 | 0 | 0 | 0
COc1ccc(Nc2nccc(NCCNC(=O)Nc3cc(C)ccc3C)n2)cc1 [GSK1379899] | 23 | – | 0 | 0 | 20 | 0 | 1 | 0 | 0 | 3 | 0
CCc1ccc(-c2ccc3c(c2)-c2n[nH]cc2S(=O)(=O)N3C)cc1 | 0 | – | 0 | 0 | 0 | 0 | 0 | 0 | 0 | 19 | 3
Fc1ccc(-c2nc[nH]c2-c2ccncc2)cc1 [SB-217360] | 0 | – | 0 | 0 | 5 | 3 | 0 | 18 | 0 | 0 | 0
Cn1cncc1-c1cc2c(Nc3ccc(OCc4ccccc4)cc3)ncnc2cn1 [GW281179] | 10 | – | 0 | 0 | 19 | 0 | 0 | 0 | 0 | 15 | 4
COc1cc2ncnc(Nc3cccc(Br)c3)c2cc1OC.Cl [GI230329] | 0 | – | 67 | 38 | 34 | 0 | 2 | 33 | 29 | 4 | 0
O=C(Nc1n[nH]c2nc(-c3cccs3)c(Br)cc12)C1CCCC1 [SB-743341] | 28 | – | 0 | 36 | 77 | 32 | 49 | 5 | 28 | 0 | 17
CC[C@@H]1CO[C@H](C(=O)Nc2ccccc2)CN1c1cc(-c2ccc3c(N)n[nH]c3c2)nc(NC)n1 [GSK2376236] | 0 | – | 0 | 0 | 21 | 0 | 21 | 0 | 0 | 0 | 5
Cc1ccccc1-c1cc(-c2c[nH]nc2-c2ccccn2)ccn1 [GW680061] | 23 | – | 0 | 4 | 34 | 0 | 10 | 1 | 0 | 14 | 0
